FECH block = inhibitors of human ferrochelatase; 20,000 compounds, 3.3% hits; calls only at 10 µM (by protocol); purified FECH, Ni-mesoporphyrin absorbance 550 nm; AID 1671448;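 active = enzyme reaction rate more than 3 SD below the solvent-only control wells on the same plate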;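 also: lower slope than DMSO wells means FECH inhibition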
Target sequence (P22830 whole entry, looked up): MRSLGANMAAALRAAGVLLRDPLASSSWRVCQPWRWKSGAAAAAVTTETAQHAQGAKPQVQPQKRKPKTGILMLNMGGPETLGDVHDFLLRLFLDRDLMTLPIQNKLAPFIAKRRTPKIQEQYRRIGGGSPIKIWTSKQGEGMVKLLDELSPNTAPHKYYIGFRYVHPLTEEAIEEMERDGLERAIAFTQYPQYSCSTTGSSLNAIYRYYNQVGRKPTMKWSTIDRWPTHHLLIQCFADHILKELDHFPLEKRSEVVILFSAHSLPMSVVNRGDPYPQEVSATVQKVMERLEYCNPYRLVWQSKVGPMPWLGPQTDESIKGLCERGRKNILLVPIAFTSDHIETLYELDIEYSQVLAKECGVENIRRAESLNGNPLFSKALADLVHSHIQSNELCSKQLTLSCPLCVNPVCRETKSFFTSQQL
Numbers without * were called inactive. This excerpt belongs to a sample that is enriched for hits.

CC(CCNC(=O)c1ccc(CN2C(=O)CCn3nc(-c4ccccc4)cc32)cc1)N1CCCC1 (stereo not given) was read as FECH block inactive.
Cc1cccc(NC(=O)CN2CCN(Cc3ccc(F)cc3)S2(=O)=O)c1 was read as FECH block inactive.
`CC(Cc1cn(Cc2ccccn2)nn1)c1ccccc1` (stereo not given) gave FECH block inactive.
Screening CCc1ccc2c(c1)-c1ccccc1S(=O)(=O)N2CC(=O)NCc1ccccn1 returned FECH block active.
CCCN(CCC)c1ncc(NS(=O)(=O)c2ccc(C(C)=O)cc2)cc1C(=O)O was read as FECH block inactive.
CC(C)Cc1ccc(S(=O)(=O)N2CCN(c3cc(-c4ccc(F)cc4)ncn3)CC2)cc1 was read as FECH block inactive.
Screening CCOC(=O)c1ccccc1NC(=O)c1nc2ccccc2n(C)c1=O returned FECH block inactive.
Screening CN(C)CC1(O)CCCN(CC(=O)Nc2cnn(C)c2)CC1 (stereo not given) returned FECH block inactive.
For O=C(O)c1cc(NS(=O)(=O)c2ccc(F)cc2)cnc1N1CCC(CCN2CCCCC2)CC1 the results were FECH block inactive.
Screening CCN(CCNC(=O)C1CCN(c2ccc(-c3ccccc3)nn2)CC1)Cc1ccccc1 returned FECH block active.
For CC(C)c1ccc2c(c1)-c1ccccc1S(=O)(=O)N2CC(=O)NCc1ccncc1 the results were FECH block active.
For CCCCn1nc(C)c2c1NC(=O)CC2c1cc2ccccc2n1C (stereo not given) the results were FECH block inactive.
Cc1ccc(Cl)cc1NC(=O)CN1CCN(Cc2ccc(F)cc2Cl)S1(=O)=O was read as FECH block inactive.
`CCCc1cc(=O)n2[nH]c(CNc3cccc(Cl)c3C)nc2n1` gave FECH block active.
`O=C(NCC(=O)N1CCC2(CC1)NCCNC2=O)c1ccccc1` gave FECH block inactive.
Screening CCCC(=O)N(Cc1nc2nc(C)cc(C)n2n1)c1ccc(F)cc1 returned FECH block inactive.
Cc1cccc(N2CCN(c3ncc(NS(=O)(=O)c4ccc(F)cc4)cc3C(=O)O)CC2C)c1 (stereo not given) was read as FECH block inactive.
`CCOC(=O)CCc1c(C)nc2nc(CNc3cc(Cl)ccc3OC)[nH]n2c1=O` gave FECH block inactive.
Cc1cc(C)n2nc(CN(C(=O)c3ccc(F)cc3)c3ccc(Cl)cc3)nc2n1 was read as FECH block inactive.
